The target of one assay is COMMD8. In words: pooled miR-30 sensor sort-seq; sequence = guide strand. As to conditions: shRNA.
The sequence TATTTCTCTTGACAGAGCCTGT registered a sensor-assay potency score (higher = more potent) of -1.04. On the same count and under the same terms, then TATTTTGTGAAGAAGCTGCGGG, with 0.366. Same read-out and setting: for TTTCTCTTGACAGAGCCTGTTT the value was -0.392. The sequence AATTATTTTGTGAAGAAGCTGC had a sensor-assay potency score (higher = more potent) of 0.272. On the same count and under the same terms, then TTTTACATCTAGATGCAGGCTT, with 0.949.

The next assay has as its target COPE. The description is as above. As to conditions: shRNA.
AACAGCTCGTCTACCTCCCCGG displayed a sensor-assay potency score (higher = more potent) of -0.819. On the same count and under the same terms, then TTCTTTACGTCGAACAGCTCGT, with -0.53. Still for that read-out and setting: for AAAGTCGTTCTCCTTGGCCTGG the value was -1.24; for TTGATGAAGGGATGGGACCTGT, -0.268; for TCAGCTGGGACAGGTATCGGTT, -0.759. For TTCTCTTCAGCTCCTTCCGGGC, the sensor-assay potency score (higher = more potent) is -0.99. The same measure, in the same setting: for TTGACCAGCGTCTCTGGGTAGC the value was -0.621. Same read-out and setting: then TTTACGTCGAACAGCTCGTCTA, with -1.05; and TCATCTCTCGGTCCAGCTCGGC, with -1.47; and TTACGTCGAACAGCTCGTCTAC, with -0.753. The same measure, in the same setting: then ATTCTCTTCAGCTCCTTCCGGG, with -0.00872; and TTGATAGCTTCACCCGCTGCGC, with -1.31.

A further assay addresses COPS6. Described as above. As to conditions: shRNA.
On to TTGTCAATGATAATCTTCTCTT, for which the sensor-assay potency score (higher = more potent) is -0.44. Turning to TTGATCATAAAAATCTGTCTTG, the sensor-assay potency score (higher = more potent) stood at 0.185.

Regarding TCTGTCTTGAACTTGTCTGTGC, the sensor-assay potency score (higher = more potent) is 0.397. Still for that read-out and setting: for AATCTGTCTTGAACTTGTCTGT the value was -0.335; for TCGTAGAGGACATTGAACTTGT, 0.432; for TTGTCGGTCGTAGAGGACATTG, -1.74.

TACTGCTGCATCCACCTCCATC returned a sensor-assay potency score (higher = more potent) of -1.31. Still for that read-out and setting: for TTAAACTGCTCCTCCTTGGTGT the value was 0.63; for TTCCTTGTCAATGATAATCTTC, -0.166. For the sequence TTCAACTTCAGAAAGAGGGGGC, the sensor-assay potency score (higher = more potent) was found to be 0.785. Same read-out and setting: for TTGTCTGTGCTGAGCACCGGGA the value was -0.77.

Take TTGAACTTGTTCACAAACTGGT: the sensor-assay potency score (higher = more potent) stood at 0.64.

Another assay has as its target COPS7A. Described as above. To be noted: shRNA.
For the sequence TTCAGCTAAGTAGTCAGCGTAT, the sensor-assay potency score (higher = more potent) is -0.555. Still for that read-out and setting: then TAATACAATCTATATACCCTTC, with -0.206; and TCTAACATTGGGCATGTCCAGC, with -1.04; and TTTACTTTAGCAGCCAGGGTGA, with -0.299.

On to TAGGAGCAGAAATTGCTCCTGG, for which the sensor-assay potency score (higher = more potent) was -0.149. Same read-out and setting: then TAGTGTGACAGGATTCTAGGAT, with 0.596; and TTGGTTGGCACGGCTCACCTGC, with -0.606. Still for that read-out and setting: for TTATTCTTCTGAGCCTCTGTTA the value was -0.522; for TTAGTGGAGGAAGATTCCGGGC, -0.887. Same read-out and setting: for TTCTAGGATGAACATGTCCAGT the value was -1.29; for TGAACCTAGGATTATCAGCTGG, -0.856.
Note: reference of the scale not given here.
